Out of some 2,300 compounds screened, about 20 (0.9%) were called active.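 How the source made its calls: active means mean percent activation across replicates above the counterscreen hit cutoff of 9.17%; inactive means the rest.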 Only a selection was taken, and actives are over-represented in it overall.
The compounds below were run against Glucose-dependent insulinotropic receptor (Homo sapiens) (UniProt Q8TDV5) (assay: off-target GPR119 activation – cell-based, PathHunter beta-arrestin, luminescence, set 2, counter-screen for GPR151 activator project, confirmation (AID 1508607;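 further: 0% = median of sample wells and 100% = wells given EA reagent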)). Details: GPR119 PathHunter beta-arrestin cells, 90 min, at 11.2 µM, hits give high values.
Sequence of Glucose-dependent insulinotropic receptor (Homo sapiens) (Q8TDV5 whole entry, looked up): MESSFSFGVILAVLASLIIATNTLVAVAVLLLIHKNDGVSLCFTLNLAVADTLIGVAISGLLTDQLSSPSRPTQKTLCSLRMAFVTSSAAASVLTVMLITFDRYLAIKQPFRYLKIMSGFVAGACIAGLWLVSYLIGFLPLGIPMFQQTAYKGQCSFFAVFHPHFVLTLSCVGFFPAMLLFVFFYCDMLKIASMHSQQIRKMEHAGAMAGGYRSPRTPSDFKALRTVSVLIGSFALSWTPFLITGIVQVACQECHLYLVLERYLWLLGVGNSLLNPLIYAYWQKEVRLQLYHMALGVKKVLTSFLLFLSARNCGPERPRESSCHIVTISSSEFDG
For `O=S(=O)(NCCC12CC3CC(CC(C3)C1)C2)c1cccc2nsnc12`, the activation was 0.9% (inactive). `N#CC1=C2SCN(Cc3ccccc3)CN2C(=O)CC1c1cccc(F)c1` (stereo not given) was tested, and the activation was -1.21% (inactive). In the case of `CC(C)c1ccccc1OCC(=O)Nc1ccccc1Cl`, the activation is reported as -0.8% (inactive). For `CCC(=O)N1CCN(c2ccc(NC(=O)C(C)(C)C)cc2)CC1`, the activation was 0.46% (inactive). In the case of `CCc1ccccc1NC(=O)Cn1nnc(C(=O)OC)c1C(=O)OC`, the activation is reported as 3.17% (inactive). For `CCC(=O)Nc1ccc(NC(=O)CSc2nc3c(c(=O)n(C)c(=O)n3C)n2C)cc1`, the activation was -0.37% (inactive). For `CCOC(=O)CCCN(Cc1ccc(F)cc1)S(=O)(=O)c1ccc(F)c(C)c1`, the activation was 0.45% (inactive). With `CSC1=NCCN1C(=O)COc1ccc2ccccc2c1` the activation was -1.84% (inactive). In the case of `Fc1ccc(-c2cnc3ccc(NCCCN4CCOCC4)nn23)cc1Cl`, the activation is reported as 2.09% (inactive). `COc1ccc(NS(=O)(=O)c2ccc(NC(=S)NC(C)=O)cc2)cc1` was tested, and the activation was 3.81% (inactive). In the case of `COC(=O)c1cn(-c2ccccc2)nc1-c1ccc(F)cc1`, the activation is reported as 0.06% (inactive). With `O=C(CCCn1c(=O)[nH]c2ccccc2c1=O)NC1CCCC1` the activation was -1.75% (inactive). In the case of `CCOC(=O)c1c(NC(=O)CSc2c[nH]c3ccccc23)sc2c1CCCCC2`, the activation is reported as 4.28% (inactive). `O=C(NCCCN1CCOCC1)/C(=C/c1ccc(-c2cccc(C(F)(F)F)c2)o1)NC(=O)c1ccc(Cl)cc1` was tested, and the activation was 9.32% (active). `Cn1c(SCc2ccc(F)cc2)nc2ccc(C(=O)N3CCC(C(N)=O)CC3)cc21` was tested, and the activation was 0.07% (inactive). `COc1ccc(CCNc2cc(C)nc(Nc3ccc(-n4ccnc4)cc3)n2)cc1` was tested, and the activation was 6.54% (inactive). For `O=C(NCCSCc1ccccc1)c1ccc[nH]c1=S`, the activation was 2.53% (inactive). With `Cc1csc(CNC(=O)CC2C(=O)NCCN2Cc2ccc(F)cc2Cl)n1` (stereo not given) the activation was 3.99% (inactive). `CCc1ccc(C2CC(c3ccccc3)Nc3nc(N)nn32)cc1` (stereo not given) was tested, and the activation was 3.26% (inactive). For `CCOC(=O)c1nc(NCc2ccccc2)c2ccccc2n1`, the activation was 2.75% (inactive). `CC(C)OCCCNC(=O)CN(c1ccc(OCc2ccccc2)cc1)S(C)(=O)=O` was tested, and the activation was -1.63% (inactive). For `Cc1cc(Oc2nc3ccccn3c(=O)c2/C=C(\C#N)C(=O)N2CCCCC2)ccc1Cl`, the activation was -22.9% (inactive). For `O=C(NCCO)C(=O)Nc1cccc(Cl)c1Cl`, the activation was 1.5% (inactive). In the case of `COc1ccc(Br)cc1CNC(=O)Cc1c(C(=O)O)[nH]c2ccccc12`, the activation is reported as 4.16% (inactive). `Cc1[nH]c2ccc(OCc3ccccc3)cc2c1CCNC(=O)COc1ccc(F)cc1F` was tested, and the activation was -2.17% (inactive). With `COc1ccc(N2CCN(c3ncnc4sc(C(=O)N5CCC(C(N)=O)(N6CCCCC6)CC5)c(C)c34)CC2)cc1` the activation was 0.57% (inactive). For `C=CCOc1ccc(/C=C2\NC(=S)N(c3ccc(OC)cc3)C2=O)cc1`, the activation was 1.06% (inactive). `Cc1cc2c(cc1C)C(c1cc([N+](=O)[O-])ccc1Cl)CC(=O)N2` (stereo not given) was tested, and the activation was 0.43% (inactive). `O=c1oc2ccc3ccccc3c2cc1-c1nnc(Nc2ccc(Oc3ccc4ccccc4c3Cl)c(Cl)c2)s1` was tested, and the activation was 0.97% (inactive). With `CC(C)c1onc(C(=O)Nc2cc(Cl)ccc2O)c1[N+](=O)[O-]` the activation was -3.34% (inactive). With `Cc1ccc(-n2nc3c(c2NC(=O)C2(c4ccc(Cl)cc4)CCCC2)CSC3)cc1` the activation was 3.08% (inactive). `CC1CCC(=NNC(=O)c2ccccc2O)CC1` (stereo not given) was tested, and the activation was -3.51% (inactive). For `CCN1CCC(N(Cc2ccc(F)cc2)C(=O)Nc2ccccc2F)CC1`, the activation was -1.27% (inactive). In the case of `O=S(=O)(/C=C/c1ccccc1)N1c2ccccc2C=CC1c1c[nH]c2ccccc12` (stereo not given), the activation is reported as -5.1% (inactive). For `O=C(CC(c1ccccc1)c1ccccc1)N1CCN(c2cccc(Cl)c2)CC1`, the activation was -2.36% (inactive). In the case of `COc1ccc(-c2nc(-c3ccc(NC(=O)c4ccc(Br)o4)cc3)no2)cc1OC`, the activation is reported as 14.8% (active). For `CCC(Sc1nc(NC2CCCCC2)c2ccccc2n1)C(=O)Nc1ccc2c(c1)OCO2` (stereo not given), the activation was 0.68% (inactive). `O=C(c1cccc(S(=O)(=O)N2CCOCC2)c1)N1CCCc2ccccc21` was tested, and the activation was -5.28% (inactive). With `COc1ccc(-c2nnc3sc(NC(=O)C(C)C)nn23)cc1` the activation was -0.23% (inactive). With `COc1cc(/C=C/C(=O)c2ccc(F)cc2)cc(OC)c1OC` the activation was 0.62% (inactive). With `CC(=O)N1CCC(N(C(=S)Nc2cccc(Cl)c2C)C(C)C)CC1` the activation was -0.07% (inactive). For `CC[C@@H](C(=O)C(C)[C@@H](O)[C@H](C)CCc1ccc(C)c(O)c1C(=O)O)C1OC(CC)(C2CC[C@](O)(CC)[C@H](C)O2)C[C@@H]1C` (stereo not given in full), the activation was 29.8% (active). For `O=C(CSC1=NC(=O)C(c2ccccc2)C(=O)N1)c1ccccc1` (stereo not given), the activation was -3.69% (inactive). `COc1ccc(-n2ncc3c(Nc4cc(OC)ccc4OC)ncnc32)cc1` was tested, and the activation was 4.1% (inactive). With `O=C(O)c1cc([N+](=O)[O-])c(C(=O)O)cc1Oc1ccc(Cl)cc1` the activation was 3.33% (inactive). In the case of `O=C(Nc1ccccc1C(F)(F)F)c1cnn2c(C(F)(F)F)cc(-c3ccco3)nc12`, the activation is reported as -0.72% (inactive). `CCOC(=O)N1CCN(C(=O)c2ccc3c(c2)NC(=O)C(CSCc2cc(C)ccc2C)N3)CC1` (stereo not given) was tested, and the activation was 2.54% (inactive). With `CCOC(CNc1ncnc2sc(C)c(C)c12)OCC` the activation was 0.97% (inactive). In the case of `COC(=O)CN1C(=O)S/C(=C/c2ccco2)C1=O`, the activation is reported as 3.06% (inactive). With `CN(C)c1ccc(/C=C(\C#N)C(N)=C(C#N)C#N)cc1` the activation was 4.1% (inactive). With `CC(=O)c1ccc(N2CCN(C(=O)c3cc4c(C)nc5ccccc5c4o3)CC2)cc1` the activation was 0.66% (inactive). In the case of `CC(C)CC(=O)NCC1CCC2(CCN(Cc3ccccc3F)CC2)O1` (stereo not given), the activation is reported as 2.66% (inactive). For `CCOc1ccc(/C=C2\SC(=S)N(CC(=O)Nc3ccc(O)cc3)C2=O)cc1`, the activation was -3.84% (inactive). `COC(=O)c1ccccc1NC(=O)c1cc2ccccc2oc1=O` was tested, and the activation was 2.29% (inactive). With `CCOC(=O)C1CCCN(c2c(Nc3cccc(C)c3)c(=O)c2=O)C1` (stereo not given) the activation was -2.19% (inactive). In the case of `Cc1cc(/C=C2/C(=N)N3C=CSC3=NC2=O)c(C)n1-c1ccc(Cl)cc1`, the activation is reported as -1.56% (inactive). For `Cc1nc2n(n1)C(c1ccc(Cl)cc1)C=C(c1ccc(Cl)cc1)N2` (stereo not given), the activation was -0.05% (inactive). For `CC(C)c1ccc(Cn2ccc3c4c(N)nc(NC5CC5)nc4ccc32)cc1`, the activation was 51.2% (active). For `CC(C)CC(NC(=O)C(C)NC(=O)CNC(=O)C(NC=O)C(C)C)C(=O)NC(C)C(=O)NC(C(=O)NC(C(=O)NC(C(=O)NC(Cc1c[nH]c2ccccc12)C(=O)NC(CC(C)C)C(=O)NC(Cc1c[nH]c2ccccc12)C(=O)NC(CC(C)C)C(=O)NC(Cc1c[nH]c2ccccc12)C(=O)NC(CC(C)C)C(=O)NC(Cc1c[nH]c2ccccc12)C(=O)NCCO)C(C)C)C(C)C)C(C)C` (stereo not given), the activation was 39.2% (active). In the case of `CSc1ccccc1N1C(=O)CC(Sc2ccccc2C(=O)O)C1=O` (stereo not given), the activation is reported as 2.04% (inactive). `Cc1nccc2[nH]c(=O)c(C(=O)NC3CCN(Cc4ccccc4)CC3)cc12` was tested, and the activation was 0.02% (inactive). With `COc1ccc(-n2ncc3c(Nc4cccc(F)c4)ncnc32)cc1` the activation was 2.73% (inactive). For `O=C(COc1ccc(Cl)cc1Cl)Nc1c2c(nn1-c1ccc(F)cc1)CSC2`, the activation was 3.41% (inactive). With `CC1=NNC(=O)C1CCC(=O)N/N=C(\C)c1ccc(C)cc1` (stereo not given) the activation was -4.69% (inactive). In the case of `CCOc1ccc(-c2nc(CSCC(=O)NCC3CCCO3)c(C)o2)cc1` (stereo not given), the activation is reported as 0.12% (inactive). In the case of `COc1ccc(-c2noc(CCC(=O)Nc3ccc(C)c(C)c3)n2)cc1`, the activation is reported as 1.95% (inactive). For `C=CCNc1nnc(-c2cc3c(CO)cnc(C)c3oc2=O)s1`, the activation was -2.69% (inactive). For `CCC(=O)N1CCN(c2ccc(NC(=O)c3ccco3)cc2)CC1`, the activation was 0.71% (inactive). With `Cc1ccc(S(=O)(=O)N2CCN3C(=O)[C@H](Cc4ccc(Cl)cc4)NC(=O)[C@H]3C2)cc1` the activation was 1.14% (inactive). With `Cc1c(Cl)cccc1NS(=O)(=O)c1c(C(C)C)cc(C(C)C)cc1C(C)C` the activation was 9.78% (active). With `O=C(NCc1ccco1)c1ccc2ccccc2c1` the activation was 1.88% (inactive). For `O=C(CNc1ccccc1)N/N=C/c1cc([N+](=O)[O-])ccc1O`, the activation was -3.89% (inactive). In the case of `OC(COc1ccc(CNCCc2cscn2)cc1)CN1CCc2ccccc2C1` (stereo not given), the activation is reported as 3.64% (inactive). In the case of `CCCn1cc(SCC(=O)Nc2ccc(OC)cc2OC)c2ccccc21`, the activation is reported as 4.73% (inactive). For `Cc1ccc(/C=N/NC(=O)c2ccc(O)cc2O)cc1`, the activation was -2.17% (inactive). In the case of `CC1Oc2cccnc2N(Cc2cccc(C#N)c2)C1=O` (stereo not given), the activation is reported as 0.9% (inactive). `COc1ccc(CCNc2ccnc(Nc3ccc(-n4ccnc4)cc3)n2)cc1` was tested, and the activation was 12.4% (active). In the case of `COc1cc(/C=N/NC(=O)CCCC(=O)N/N=C/c2ccc(O)c(OC)c2)ccc1O`, the activation is reported as -0.52% (inactive). For `COc1cc(Nc2ccnc(Nc3ccc(N4CCOCC4)cc3)n2)cc(OC)c1OC`, the activation was 7.31% (inactive). For `CCOc1cc(/C=C2/C(=N)N3OC(C)=CC3=NC2=O)ccc1OCc1ccc2c(c1)OCO2`, the activation was 2.7% (inactive). In the case of `Cc1cccc(NC(=O)c2c(-c3ccccc3Cl)noc2C)c1C`, the activation is reported as 0.14% (inactive). `Cn1cc(SCC(=O)Nc2ccccc2C(F)(F)F)c2ccccc21` was tested, and the activation was 3.59% (inactive). `O=C1N[C@H](Cc2ccc(O)cc2)C(=O)N2CCN(Cc3cnn(-c4cccc(Cl)c4)c3)C[C@H]12` was tested, and the activation was 3.76% (inactive). For `CCOC(=O)c1cc(-c2ccccc2)sc1NC(=O)c1ccc(OC)c(OC)c1`, the activation was -1.86% (inactive). `CCOc1ccc(S(=O)(=O)N(CC(=O)NCCSc2ccccc2)c2ccccc2)cc1` was tested, and the activation was -2.47% (inactive). `COc1ccc(-c2noc(CC(=O)NCCN3CCOCC3)n2)cc1` was tested, and the activation was 0.07% (inactive). With `CCCCNC(=O)c1ccc(C)c(N2CCCC2=O)c1` the activation was 0.14% (inactive). `CC(C)c1ccc(N=c2c([N+](=O)[O-])nn(-c3ccccc3)n2O)cc1` was tested, and the activation was 5.25% (inactive). In the case of `COCCNC(=O)c1cccc(OC2CCN(Cc3cc4ccccc4o3)CC2)c1`, the activation is reported as 0.69% (inactive). In the case of `O=C(O)c1ccc(CN(Cc2ccc(Cl)cc2)C(=S)Nc2ccc(Oc3ccccc3)cc2)cc1`, the activation is reported as -1.29% (inactive).
